# Measurements from publication PMC7862700, “An all-to-all approach to the identification of sequence-specific readers for epigenetic DNA modifications on cytosine”.
# What was measured:
# Assay in all cases: DAPPL (digital affinity profiling via proximity ligation, sequencing); 10 mM Tris-HCl pH 7.5, 50 mM NaCl, 1 mM DTT, 4% glycerol, room temperature, 30 min; GST-TFs on glutathione beads, 16-mer random dsDNA library, 0.1% formaldehyde crosslink after washing; high values mean tight binding
# FEV = target: T1, FEV (Homo sapiens, UniProt Q99581 1-238); details: protein: recombinant; tags: N-terminal GST; dsDNA, one strand shown
# T1 sequence: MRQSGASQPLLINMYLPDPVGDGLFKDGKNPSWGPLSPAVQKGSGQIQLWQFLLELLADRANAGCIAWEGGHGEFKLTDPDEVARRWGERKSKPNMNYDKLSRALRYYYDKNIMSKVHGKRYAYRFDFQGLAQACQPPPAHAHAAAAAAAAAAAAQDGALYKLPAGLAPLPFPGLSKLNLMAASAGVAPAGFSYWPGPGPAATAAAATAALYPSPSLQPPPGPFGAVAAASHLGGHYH
# Outline: (§1)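 Human transcription factors fused to GST were expressed in yeast, captured on glutathione beads, given DNA barcodes and pooled with a GST-only negative control. Pools were incubated with 200 nmole of a 16-mer random double-stranded DNA library in Tris/NaCl/DTT/glycerol buffer at room temperature for 30 min. They were then washed, crosslinked with 0.1% formaldehyde, proximity-ligated (BsaI/T4 ligase, 1 h, 37 °C), PCR-amplified and sequenced on an Illumina NextSeq500. Binding signal is each 6-mer's read frequency for a factor divided by its frequency for the GST control.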
# ETV5 = ETV5 (Homo sapiens, UniProt P41161 1-510); details: protein: recombinant; tags: N-terminal GST; dsDNA, one strand shown
# Outline: as §1
# HSF1 = HSF1 (Homo sapiens, UniProt Q00613 1-529); details: protein: recombinant; tags: N-terminal GST; chain copies: 3; dsDNA, one strand shown
# Outline: as §1
# SPIC = target: T2, SPIC (Homo sapiens, UniProt Q8N5J4 1-248); details: protein: recombinant; tags: N-terminal GST; dsDNA, one strand shown
# T2 sequence: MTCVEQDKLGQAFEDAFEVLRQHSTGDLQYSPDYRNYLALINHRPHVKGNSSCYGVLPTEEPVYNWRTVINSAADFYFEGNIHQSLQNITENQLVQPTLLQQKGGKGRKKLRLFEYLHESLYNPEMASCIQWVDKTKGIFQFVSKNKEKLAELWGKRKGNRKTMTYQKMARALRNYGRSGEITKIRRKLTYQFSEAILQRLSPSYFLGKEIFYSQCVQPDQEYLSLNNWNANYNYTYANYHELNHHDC
# Outline: as §1
# ELF4 = ELF4 (Homo sapiens, UniProt Q99607 1-663); details: protein: recombinant; tags: N-terminal GST; dsDNA, one strand shown
# Outline: as §1
# ELK4 = target: T3, ELK4 (Homo sapiens, UniProt P28324-2 1-405); details: protein: recombinant; tags: N-terminal GST; dsDNA, one strand shown
# T3 sequence: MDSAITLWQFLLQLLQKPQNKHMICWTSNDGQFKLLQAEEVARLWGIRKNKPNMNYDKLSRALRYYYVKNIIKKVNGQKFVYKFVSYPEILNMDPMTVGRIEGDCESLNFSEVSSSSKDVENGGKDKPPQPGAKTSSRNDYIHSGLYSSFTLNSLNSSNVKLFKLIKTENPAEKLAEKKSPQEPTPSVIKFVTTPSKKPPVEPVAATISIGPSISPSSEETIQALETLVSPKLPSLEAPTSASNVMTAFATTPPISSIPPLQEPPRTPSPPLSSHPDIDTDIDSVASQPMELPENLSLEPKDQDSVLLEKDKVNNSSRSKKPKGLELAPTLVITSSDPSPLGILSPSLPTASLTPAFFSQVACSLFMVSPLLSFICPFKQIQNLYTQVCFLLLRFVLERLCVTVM
# Outline: as §1
# ETV2 = target: T4, ETV2 (Homo sapiens, UniProt O00321 1-342); details: protein: recombinant; tags: N-terminal GST; dsDNA, one strand shown
# T4 sequence: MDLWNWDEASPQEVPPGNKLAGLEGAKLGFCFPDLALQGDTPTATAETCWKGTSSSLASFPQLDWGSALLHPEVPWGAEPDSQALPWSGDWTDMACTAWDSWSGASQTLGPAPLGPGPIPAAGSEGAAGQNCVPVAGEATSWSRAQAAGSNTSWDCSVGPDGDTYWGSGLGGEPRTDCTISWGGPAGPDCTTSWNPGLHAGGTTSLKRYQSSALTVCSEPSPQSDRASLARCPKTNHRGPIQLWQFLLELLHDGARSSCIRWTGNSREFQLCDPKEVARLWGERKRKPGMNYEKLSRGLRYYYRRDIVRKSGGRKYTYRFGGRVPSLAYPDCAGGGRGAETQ
# Outline: as §1
# ELF3 = target: T5, ELF3 (Homo sapiens, UniProt P78545 1-371); details: protein: recombinant; tags: N-terminal GST; dsDNA, one strand shown
# T5 sequence: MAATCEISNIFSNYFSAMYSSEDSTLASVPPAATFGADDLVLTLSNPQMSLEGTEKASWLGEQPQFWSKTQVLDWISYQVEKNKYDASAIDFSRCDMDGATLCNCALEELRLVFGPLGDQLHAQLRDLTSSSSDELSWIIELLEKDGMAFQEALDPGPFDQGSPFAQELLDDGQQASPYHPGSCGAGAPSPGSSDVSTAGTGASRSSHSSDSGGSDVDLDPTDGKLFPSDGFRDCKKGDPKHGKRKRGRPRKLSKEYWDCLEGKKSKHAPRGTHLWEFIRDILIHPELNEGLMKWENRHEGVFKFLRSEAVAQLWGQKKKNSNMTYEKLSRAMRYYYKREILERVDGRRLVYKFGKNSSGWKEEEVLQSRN
# Outline: as §1
# CRX = CRX (Homo sapiens, UniProt O43186 1-299); details: protein: recombinant; tags: N-terminal GST; dsDNA, one strand shown
# Outline: as §1
# ETV1 = ETV1 (Homo sapiens, UniProt P50549 1-477); details: protein: recombinant; tags: N-terminal GST; dsDNA, one strand shown
# Outline: as §1
# ERF = target: T6, ERF (Homo sapiens, UniProt P50548 1-548); details: protein: recombinant; tags: N-terminal GST; dsDNA, one strand shown
# T6 sequence: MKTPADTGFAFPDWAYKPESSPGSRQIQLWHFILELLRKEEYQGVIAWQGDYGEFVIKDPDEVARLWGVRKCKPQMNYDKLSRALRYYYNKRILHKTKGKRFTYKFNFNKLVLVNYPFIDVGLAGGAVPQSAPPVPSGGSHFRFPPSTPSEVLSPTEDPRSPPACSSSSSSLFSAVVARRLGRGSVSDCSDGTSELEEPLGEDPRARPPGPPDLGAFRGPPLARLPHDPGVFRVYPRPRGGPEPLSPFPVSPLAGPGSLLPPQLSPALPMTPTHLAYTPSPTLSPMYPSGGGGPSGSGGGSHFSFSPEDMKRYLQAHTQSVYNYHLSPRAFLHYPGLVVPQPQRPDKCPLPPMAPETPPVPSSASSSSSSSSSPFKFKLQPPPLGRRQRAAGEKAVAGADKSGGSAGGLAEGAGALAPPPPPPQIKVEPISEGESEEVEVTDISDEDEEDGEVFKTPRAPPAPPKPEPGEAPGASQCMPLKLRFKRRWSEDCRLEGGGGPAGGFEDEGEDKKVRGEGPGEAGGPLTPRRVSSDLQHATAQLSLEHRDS
# Outline: as §1
# ETV3L = target: T7, ETV3L (Homo sapiens, UniProt Q6ZN32 1-361); details: protein: recombinant; tags: N-terminal GST; dsDNA, one strand shown
# T7 sequence: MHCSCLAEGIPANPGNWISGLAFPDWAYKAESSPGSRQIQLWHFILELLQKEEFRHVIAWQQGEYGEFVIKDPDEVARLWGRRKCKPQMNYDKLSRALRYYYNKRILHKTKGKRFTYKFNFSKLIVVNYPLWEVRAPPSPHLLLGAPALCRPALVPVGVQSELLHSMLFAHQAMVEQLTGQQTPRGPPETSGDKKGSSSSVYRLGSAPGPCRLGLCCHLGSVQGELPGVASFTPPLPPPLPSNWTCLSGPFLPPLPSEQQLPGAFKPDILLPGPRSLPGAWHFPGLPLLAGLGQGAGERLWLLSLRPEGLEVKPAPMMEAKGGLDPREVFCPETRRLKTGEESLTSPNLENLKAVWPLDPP
# Outline: as §1
# ETS2 = target: T8, ETS2 (Homo sapiens, UniProt P15036 1-469); details: protein: recombinant; tags: N-terminal GST; dsDNA, one strand shown
# T8 sequence: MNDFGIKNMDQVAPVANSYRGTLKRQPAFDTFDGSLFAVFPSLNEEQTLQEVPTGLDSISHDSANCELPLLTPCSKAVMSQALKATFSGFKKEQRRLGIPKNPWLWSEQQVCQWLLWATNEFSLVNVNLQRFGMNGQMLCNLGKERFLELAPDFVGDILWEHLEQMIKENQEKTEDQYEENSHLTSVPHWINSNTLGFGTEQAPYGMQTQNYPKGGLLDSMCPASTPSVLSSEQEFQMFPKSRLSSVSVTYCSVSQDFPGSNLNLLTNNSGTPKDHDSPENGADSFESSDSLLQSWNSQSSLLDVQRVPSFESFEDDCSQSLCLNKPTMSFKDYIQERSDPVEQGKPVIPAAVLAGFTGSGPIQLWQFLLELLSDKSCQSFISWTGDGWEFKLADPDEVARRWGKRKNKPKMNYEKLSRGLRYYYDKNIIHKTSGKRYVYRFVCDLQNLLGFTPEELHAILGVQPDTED
# Outline: as §1
# SPDEF = target: T9, SPDEF (Homo sapiens, UniProt O95238 1-335); details: protein: recombinant; tags: N-terminal GST; dsDNA, one strand shown
# T9 sequence: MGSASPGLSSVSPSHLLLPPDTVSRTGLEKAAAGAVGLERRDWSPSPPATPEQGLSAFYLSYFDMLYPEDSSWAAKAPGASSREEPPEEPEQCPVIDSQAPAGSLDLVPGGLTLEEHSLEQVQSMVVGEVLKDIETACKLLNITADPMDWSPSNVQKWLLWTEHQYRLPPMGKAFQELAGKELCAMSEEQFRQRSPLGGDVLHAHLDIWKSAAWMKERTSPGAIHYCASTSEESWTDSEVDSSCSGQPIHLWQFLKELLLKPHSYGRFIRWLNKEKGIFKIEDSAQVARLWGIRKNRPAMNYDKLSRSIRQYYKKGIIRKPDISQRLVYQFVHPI
# Outline: as §1
# ETV7 = target: T10, ETV7 (Homo sapiens, UniProt Q9Y603 1-341); details: protein: recombinant; tags: N-terminal GST; dsDNA, one strand shown
# T10 sequence: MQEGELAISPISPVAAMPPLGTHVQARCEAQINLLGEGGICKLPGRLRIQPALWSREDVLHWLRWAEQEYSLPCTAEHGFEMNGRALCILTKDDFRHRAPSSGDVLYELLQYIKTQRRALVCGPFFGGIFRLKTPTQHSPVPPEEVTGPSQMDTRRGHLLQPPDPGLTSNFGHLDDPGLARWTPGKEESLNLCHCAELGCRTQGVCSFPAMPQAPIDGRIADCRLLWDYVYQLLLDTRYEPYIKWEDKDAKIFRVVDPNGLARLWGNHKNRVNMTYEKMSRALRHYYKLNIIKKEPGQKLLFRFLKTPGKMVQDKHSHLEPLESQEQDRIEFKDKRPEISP
# Outline: as §1
# ELF5 = target: T11, ELF5 (Homo sapiens, UniProt Q9UKW6-2 1-255); details: protein: recombinant; tags: N-terminal GST; dsDNA, one strand shown
# T11 sequence: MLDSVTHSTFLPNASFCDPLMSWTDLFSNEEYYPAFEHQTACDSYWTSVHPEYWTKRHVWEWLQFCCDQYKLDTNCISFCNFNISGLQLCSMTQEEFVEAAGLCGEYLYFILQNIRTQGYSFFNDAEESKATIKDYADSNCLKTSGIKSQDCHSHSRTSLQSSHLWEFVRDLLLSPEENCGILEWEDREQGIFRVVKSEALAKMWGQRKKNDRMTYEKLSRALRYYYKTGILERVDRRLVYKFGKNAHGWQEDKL
# Outline: as §1
# ETV3 = target: T12, ETV3 (Homo sapiens, UniProt P41162-2 1-143); details: protein: recombinant; tags: N-terminal GST; dsDNA, one strand shown
# T12 sequence: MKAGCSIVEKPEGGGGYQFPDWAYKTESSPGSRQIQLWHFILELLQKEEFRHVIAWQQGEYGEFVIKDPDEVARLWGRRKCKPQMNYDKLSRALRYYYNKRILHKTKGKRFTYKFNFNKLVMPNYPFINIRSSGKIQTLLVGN
# Outline: as §1
# ETV6 = ETV6 (Homo sapiens, UniProt P41212 1-452); details: protein: recombinant; tags: N-terminal GST; dsDNA, one strand shown
# Outline: as §1
# Sequence of ETV6 (P41212 whole entry): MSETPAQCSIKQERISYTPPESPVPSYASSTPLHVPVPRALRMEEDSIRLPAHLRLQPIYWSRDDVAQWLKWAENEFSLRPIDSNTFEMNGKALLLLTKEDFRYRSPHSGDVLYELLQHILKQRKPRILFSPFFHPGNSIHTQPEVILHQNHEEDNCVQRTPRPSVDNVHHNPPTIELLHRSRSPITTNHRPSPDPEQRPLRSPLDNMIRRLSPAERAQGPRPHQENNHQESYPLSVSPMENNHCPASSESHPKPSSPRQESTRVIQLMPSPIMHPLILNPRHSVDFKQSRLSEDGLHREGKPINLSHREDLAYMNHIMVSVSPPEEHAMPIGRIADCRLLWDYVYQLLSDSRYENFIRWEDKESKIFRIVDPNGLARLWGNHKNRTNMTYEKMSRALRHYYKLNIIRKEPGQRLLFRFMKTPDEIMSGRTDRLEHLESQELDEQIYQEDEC
# Sequence of ETV1 (P50549 whole entry): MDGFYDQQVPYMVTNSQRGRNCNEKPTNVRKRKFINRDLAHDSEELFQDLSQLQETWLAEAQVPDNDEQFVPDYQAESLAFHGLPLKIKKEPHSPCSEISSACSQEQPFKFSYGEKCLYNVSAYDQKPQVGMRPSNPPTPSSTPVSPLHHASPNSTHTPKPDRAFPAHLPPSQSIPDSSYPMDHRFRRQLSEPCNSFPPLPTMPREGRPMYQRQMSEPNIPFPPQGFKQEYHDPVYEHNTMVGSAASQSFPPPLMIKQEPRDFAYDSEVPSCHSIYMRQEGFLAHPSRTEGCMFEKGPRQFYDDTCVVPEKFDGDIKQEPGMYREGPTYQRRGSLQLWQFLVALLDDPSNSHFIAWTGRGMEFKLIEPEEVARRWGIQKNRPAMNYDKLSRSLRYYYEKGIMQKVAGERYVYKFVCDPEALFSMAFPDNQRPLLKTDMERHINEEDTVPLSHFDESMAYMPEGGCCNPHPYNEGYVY
# Sequence of ELF4 (Q99607 whole entry): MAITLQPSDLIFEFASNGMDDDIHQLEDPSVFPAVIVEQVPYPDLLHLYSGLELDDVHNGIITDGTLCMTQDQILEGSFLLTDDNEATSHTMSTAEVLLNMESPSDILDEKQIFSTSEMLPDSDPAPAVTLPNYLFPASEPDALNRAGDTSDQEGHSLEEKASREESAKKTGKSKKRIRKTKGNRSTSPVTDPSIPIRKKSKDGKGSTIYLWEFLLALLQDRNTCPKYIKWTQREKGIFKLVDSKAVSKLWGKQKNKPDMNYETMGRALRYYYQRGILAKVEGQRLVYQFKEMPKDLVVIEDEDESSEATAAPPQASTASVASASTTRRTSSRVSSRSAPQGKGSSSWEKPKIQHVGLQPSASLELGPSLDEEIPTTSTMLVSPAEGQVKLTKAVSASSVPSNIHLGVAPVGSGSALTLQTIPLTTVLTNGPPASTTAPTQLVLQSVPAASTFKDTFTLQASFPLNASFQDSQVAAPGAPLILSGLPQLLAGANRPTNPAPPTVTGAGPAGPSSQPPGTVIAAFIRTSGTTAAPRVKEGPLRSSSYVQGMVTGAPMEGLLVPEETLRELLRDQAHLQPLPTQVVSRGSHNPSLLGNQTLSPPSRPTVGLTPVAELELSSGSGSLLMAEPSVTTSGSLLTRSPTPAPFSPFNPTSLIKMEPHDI
# Sequence of ETV5 (P41161 whole entry): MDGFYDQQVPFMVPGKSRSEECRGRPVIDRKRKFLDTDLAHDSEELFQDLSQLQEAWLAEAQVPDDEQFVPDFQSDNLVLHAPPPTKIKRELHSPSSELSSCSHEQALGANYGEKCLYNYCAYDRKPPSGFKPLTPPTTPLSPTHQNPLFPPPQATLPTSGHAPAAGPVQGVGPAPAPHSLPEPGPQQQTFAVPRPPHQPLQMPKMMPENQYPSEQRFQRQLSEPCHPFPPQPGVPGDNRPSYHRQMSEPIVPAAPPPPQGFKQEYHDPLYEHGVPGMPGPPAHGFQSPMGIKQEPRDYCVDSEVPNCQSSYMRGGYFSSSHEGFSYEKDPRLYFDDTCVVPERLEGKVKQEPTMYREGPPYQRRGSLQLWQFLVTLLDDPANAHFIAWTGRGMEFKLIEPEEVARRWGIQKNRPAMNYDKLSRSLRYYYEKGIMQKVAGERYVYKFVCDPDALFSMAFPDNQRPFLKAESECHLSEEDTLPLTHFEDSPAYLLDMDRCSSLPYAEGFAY
# Sequence of HSF1 (Q00613 whole entry): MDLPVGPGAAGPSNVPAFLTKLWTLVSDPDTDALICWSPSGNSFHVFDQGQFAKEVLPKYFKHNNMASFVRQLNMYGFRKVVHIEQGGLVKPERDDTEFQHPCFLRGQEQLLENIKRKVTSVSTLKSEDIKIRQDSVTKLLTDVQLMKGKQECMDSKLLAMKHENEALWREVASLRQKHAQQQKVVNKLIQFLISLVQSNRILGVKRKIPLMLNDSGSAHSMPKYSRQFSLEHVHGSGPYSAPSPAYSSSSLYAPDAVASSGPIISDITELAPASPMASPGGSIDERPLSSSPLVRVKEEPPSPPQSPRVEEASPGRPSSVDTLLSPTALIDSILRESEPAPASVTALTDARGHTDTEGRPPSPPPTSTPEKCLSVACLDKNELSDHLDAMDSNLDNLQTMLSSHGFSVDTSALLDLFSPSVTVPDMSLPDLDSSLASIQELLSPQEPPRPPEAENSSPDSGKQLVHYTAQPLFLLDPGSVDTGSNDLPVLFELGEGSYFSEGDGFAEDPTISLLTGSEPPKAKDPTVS
# Sequence of CRX (O43186 whole entry): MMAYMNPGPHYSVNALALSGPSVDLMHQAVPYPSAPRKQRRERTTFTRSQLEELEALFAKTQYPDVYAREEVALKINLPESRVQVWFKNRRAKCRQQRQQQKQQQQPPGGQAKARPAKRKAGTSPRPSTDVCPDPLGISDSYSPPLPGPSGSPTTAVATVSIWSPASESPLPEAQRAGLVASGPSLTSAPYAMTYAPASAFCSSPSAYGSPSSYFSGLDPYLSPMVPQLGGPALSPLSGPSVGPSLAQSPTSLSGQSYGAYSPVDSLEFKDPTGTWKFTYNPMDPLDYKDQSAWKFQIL
sequence,measurement,setting,value
ATTACC,binding signal,FEV,"1.25 fold enrichment (6-mer frequency, TF over GST control)"
same,binding signal,ETV5,"1.36 fold enrichment (6-mer frequency, TF over GST control)"
same,binding signal,HSF1,"1.58 fold enrichment (6-mer frequency, TF over GST control)"
same,binding signal,SPIC,"1.26 fold enrichment (6-mer frequency, TF over GST control)"
same,binding signal,ELF4,"1.17 fold enrichment (6-mer frequency, TF over GST control)"
same,binding signal,ELK4,"1.21 fold enrichment (6-mer frequency, TF over GST control)"
same,binding signal,ETV2,"1.4 fold enrichment (6-mer frequency, TF over GST control)"
same,binding signal,ELF3,"1.1 fold enrichment (6-mer frequency, TF over GST control)"
same,binding signal,CRX,"2.17 fold enrichment (6-mer frequency, TF over GST control)"
same,binding signal,ETV1,"1.23 fold enrichment (6-mer frequency, TF over GST control)"
same,binding signal,ERF,"1.18 fold enrichment (6-mer frequency, TF over GST control)"
same,binding signal,ETV3L,"1.2 fold enrichment (6-mer frequency, TF over GST control)"
same,binding signal,ETS2,"1.27 fold enrichment (6-mer frequency, TF over GST control)"
same,binding signal,SPDEF,"1.18 fold enrichment (6-mer frequency, TF over GST control)"
same,binding signal,ETV7,"1.28 fold enrichment (6-mer frequency, TF over GST control)"
same,binding signal,ELF5,"1.32 fold enrichment (6-mer frequency, TF over GST control)"
same,binding signal,ETV3,"1.31 fold enrichment (6-mer frequency, TF over GST control)"
same,binding signal,ETV6,"1.33 fold enrichment (6-mer frequency, TF over GST control)"
